High-throughput results as filed in PubChem BioAssay.
Most compounds without a hit are left out; they make up all but 3.4% or so of the library.
TEAD-YAP block = TEAD-YAP interaction inhibition, primary screen, TEAD-YAP interaction inhibitor project, luminescence, HEK-TIYL cells. TEAD-Gal4/YAP UAS-luciferase luminescence. inhibition, % at 9.12 µM. 1.4% of 640,000 active; in the data active means inhibition above about 32%;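 further: 0% = median of test compound wells and 100% = reference inhibitor wells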
FBW7 act = FBW7 E3 ligase activators, primary screen, biochemical, AlphaScreen, human | 0.13% of 650,000 active | AlphaScreen FBW7–phospho-cyclin E peptide binding, activator screen | AID 1259310, 2017 | F-box/WD repeat-containing protein 7 (Homo sapiens), Q969H0 | normalized activity (activation), % at 26.1 µM; in the data active means normalized activity above about 1.9%;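 further: purified mutant Fbw7 with reduced substrate affinity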
GPR151 ag = activators of human GPR151, primary screen, cell-based, PathHunter beta-arrestin, luminescence | PathHunter beta-arrestin GPR151 cells | AID 1508602, 2020 | G-protein coupled receptor 151 (Homo sapiens), Q8TDV0 | activation, % at 11.2 µM | 1% of 650,000 active; in the data active means activation above about 4.9%;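 further: 0% = median of compound wells and 100% = cells with positive control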
MITF inh = MITF inhibitors, primary screen, biochemical, AlphaScreen, human; AlphaScreen MITF homodimerization, bead proximity signal; inhibition, % at 2.6 µM; 0.91% of 650,000 active; in the data active means inhibition above about 50%;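 further: 0% = vehicle wells with protein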
Numbers without * were called inactive.

SMILES	TEAD-YAP block	FBW7 act	GPR151 ag	MITF inh
O=C(C1CCN(C2CCN(Cc3ccc4c(c3)OCCO4)CC2)CC1)N1CCCC1	3.7	0.0	-0.6	-13.5
CCN(CCN(C)C)c1ncnc2c1cnn2-c1ccc(Cl)cc1	50.0*	-0.2	-1.4	5.0
O=C(N/C(=C/c1cccc([N+](=O)[O-])c1)C(=O)N1CCCCCC1)c1ccco1	-5.1	0.8	2.8	7.3
COc1ccc(N2C(=O)/C(=C\C=C\c3ccco3)C(=O)NC2=S)cc1	-1.4	-0.2	-1.4	76.5*
Fc1cc(-c2nc(Nc3cccc(Cn4cncn4)c3)ncc2F)cc(N2CCOCC2)c1	87.7*	-0.1	0.7	1.6
COc1cc(Nc2cc(N3CCC(C)CC3)c3noc4c3c2C(=O)c2ccccc2-4)cc(OC)c1OC	42.7*	-0.2	2.9	38.8
Cc1cc(I)cc2c1NC(C(=O)O)C1CC=CC21 (stereo unspecified)	7.7	0.2	1.8	49.9
CC(=O)c1ccc(NC(=O)Nc2cccc(C(=O)O)c2)cc1	51.3*	0.0	4.0	-1.3
COc1ccc2cc(/C=N/OC(C)=O)ccc2c1	-39.3	0.1	0.7	-9.0
COc1ccc(C(Nc2ccccn2)c2ccc3cccnc3c2O)cc1 (stereo unspecified)	86.3*	-0.6	0.6	35.6
COc1ccc(-n2nc3ccc(O)cc3n2)cc1	65.4*	0.0	-6.0	4.2
O=C(O)c1ccc2c(c1)C(=O)N(c1ccccc1[N+](=O)[O-])C2=O	6.1	0.7	2.0	11.8
O=C(Cc1ccccc1)N1CCC(C(=O)N2CCN(c3ccccc3)CC2)CC1	3.7	0.3	-1.8	0.0
COc1ccc(/C=C2/SC(=S)N(NS(=O)(=O)c3ccccc3)C2=O)cc1	-2.2	0.0	1.5	-6.6
CC(=O)N(C1=C(N2CCCC2)C(=O)c2ccccc2C1=O)c1ccccc1C	91.9*	0.5	-4.9	31.4
CCCCN(CC)S(=O)(=O)c1cc(C(=O)Nc2ccc(Oc3ccccc3)cc2)ccc1F	59.9*	-0.1	0.4	-3.6
CC(C)[C@@H](CO)Nc1ccc2ncc(-c3cccc(N)c3)n2n1	16.6	-0.6	-0.4	-10.7
COc1ccc(C(=O)Oc2c(CN3CCOCC3)cc(Cl)c3cccnc23)cc1OC	0.2	-0.1	-1.0	0.4
O=S(=O)(c1ccc(F)cc1)N1CCc2ccccc21	5.4	-0.1	0.5	0.0
O=C1CCCN1C(=O)CSc1nnc(Nc2ccccc2)s1	11.6	0.0	-3.7	3.4
COc1cc(OC)cc(C(=O)N2CCN(Cc3cc(OC)c(OC)c(OC)c3)CC2)c1	4.8	-0.1	-1.0	29.0
COc1ccc2nc3sc(C(=O)N4CCN(c5ccccc5OC)CC4)c(N)c3cc2c1	-2.3	0.1	-0.9	0.0
O=C(Cn1cnc([N+](=O)[O-])c1[N+](=O)[O-])Nc1cc(Oc2ccccc2)cc([N+](=O)[O-])c1	42.4*	0.0	0.3	15.8
C(=Nc1ccc2c(c1)OCCO2)c1ccc(OC2CSC2)cc1	44.9*	1.4	1.0	10.7
COc1ccc(-c2nn(-c3ccccc3)cc2C(=O)Nn2cnnc2)cc1[N+](=O)[O-]	9.1	0.0	-0.4	22.1
SMILES	TEAD-YAP block	FBW7 act	GPR151 ag	MITF inh
Cc1ccc2nc(-c3ccc(Br)c(N)c3)oc2c1	70.2*	0.8	-2.2	19.6
Cc1ccc(C(=O)Nc2cc(C)c(O)cc2C)cc1	65.3*	-0.2	-0.9	4.0
O=C(O)c1cccc(COc2cccc(Cl)c2)c1	-36.8	-0.1	-12.8	10.2
CCOC(=O)c1ccc(NC(=S)Nc2ccc3cn[nH]c3c2)cc1	-0.8	-0.1	1.9	-5.0
O=C(CCN1C(=O)c2cccc([N+](=O)[O-])c2C1=O)Nc1ccc(Br)cc1	-8.0	-0.2	0.0	-10.0
CC(=O)c1cc2c(cc1N/C(=N/S(=O)(=O)c1ccccc1)c1ccccc1)OCO2	1.5	0.3	0.6	-12.8
CCOC(=O)CN1C(=O)C(O)(CC(=O)c2ccc(Br)s2)c2ccccc21 (stereo unspecified)	-0.3	0.1	-0.1	-2.2
COc1ccc(/C=C/C(=O)Nc2nc3ccccc3n2C)cc1	-16.5	0.5	-0.8	17.4
Cc1ccnc(NC(=O)Cn2ncc3c2-c2cc(C)ccc2OC3)c1	-1.2	-0.2	-0.1	-6.5
CC(=O)NC1=NN(C(C)=O)C(C)(c2cccc(OC(=O)c3ccccc3)c2)S1 (stereo unspecified)	60.5*	0.2	-0.3	22.4
O=C(O)CCNC(=O)/C(=C/c1ccccc1)NC(=O)c1ccccc1Cl	19.4	0.2	0.7	7.7
